According to PubChem BioAssay (NCATS):
Values joined by “and” are separate entries in the source; they are usually repeats but may differ in a detail not shown here. Identical values can stand only once. Records with an inconclusive call do not appear. Active and inactive are the calls of the source. Unless noted, the call rests on the fitted dose curve; in most records, active means well fitted curve in the direction sought with a large enough effect; inconclusive means small, poorly fitted or top-dose-only effect, or another doubt; inactive means no such curve, though single readings can be large; an effect the other way counts as inactive or inconclusive.

Experiments:
[1] = Cell Viability - BJ (AID 421; calls by dose curve;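 further: potency means the concentration at half of the fitted maximal effect; cells exposed to compound for 40 hours at 37 °C before readout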); conditions: BJ fibroblast viability, qHTS
Summary of the method: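 Luminescent ATP signal (CellTiter-Glo, 20 min at room temperature) served as the read-out of viable BJ cells after 40 hours of compound treatment. Responses were scaled between DMSO and 100 uM tamoxifen, and AC50 values were obtained by Hill modeling.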

[2] = Cell Viability - Jurkat (AID 426;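 active means dose-dependent loss of cell ATP signal giving a full or clear fitted curve, ranked by lower potency value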;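 further: potency means the concentration at half of the fitted maximal effect; cells exposed to compound for 40 hours at 37 °C before ATP read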); conditions: qHTS
Summary of the method: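 Cytotoxicity was scored as loss of cellular ATP, measured by luciferase-based luminescence, in Jurkat clone E6-1 cells after 40 h compound treatment; tamoxifen and doxorubicin served as positive controls.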

[3] = Cell Viability - Hek293 (AID 427;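 active means compounds whose dose-response curve shows a full or clear partial loss of cell viability, called from curve shape rather than a numeric limit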;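 further: potency means the concentration at half of the fitted maximal effect; cells exposed to compound for 40 hours at 37 °C before reading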); conditions: qHTS
Summary of the method: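 Luminescent ATP read-out (CellTiter-Glo, 20 min RT) after 40 hr compound exposure at 37 °C in complete medium. Signal normalized to DMSO (basal) and 100 uM tamoxifen (100% inhibition); concentration-response fitted with the standard Hill equation to give AC50.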

[4] = Cell Viability - HepG2 (AID 433; calls by dose curve;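 further: potency means the concentration at half of the fitted maximal effect; potency for ATP loss meaning cytotoxicity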); conditions: qHTS
Summary of the method: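 ATP luminescence (CellTiter-Glo) after 40 h compound exposure, 37 °C, HepG2, 1500 cells/well, complete medium. Normalized: DMSO = basal, 100 uM tamoxifen = 100% inhibition. AC50 via standard Hill equation.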

[5] = Cell Viability - MRC5 (AID 434; calls by dose curve;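 further: potency means the concentration at half of the fitted maximal effect; cells exposed to compound for 40 hours at 37 °C; potency reflects cytotoxicity seen as loss of intracellular ATP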); conditions: MRC5 lung fibroblast viability, qHTS
Summary of the method: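 ATP luminescence read-out (CellTiter-Glo, 20 min RT) after 40 hr, 37 °C compound exposure of 1500 MRC5 cells/well. Data normalized to DMSO (basal) and 100 uM tamoxifen (100% inhibition); AC50 from standard Hill equation.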

[6] = Cell Viability - SK-N-SH (AID 435; calls by dose curve; further: potency means the concentration at half of the fitted maximal effect); conditions: SK-N-SH neuroblastoma cell viability qHTS
Summary of the method: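 CellTiter-Glo ATP luminescence, 20 min RT read; cells pre-plated 5 hr, compound 40 hr at 37 °C, 1500 cells/well, complete medium. Normalized DMSO = 0, 100 uM tamoxifen = 100% inhibition; Hill-fit AC50.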

[7] = Cell Viability - HUV-EC-C (AID 542); conditions: HUV-EC-C endothelial cell viability, qHTS; series mostly up to 92.2 µM; further: on the % scale 0 is the no-effect control and ±100 the full control effect; nearly all actives have a fitted effect of over 35% in size
Summary of the method: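 Concentration-dependent ATP loss in HUV-EC-C cells is the measure. Exposure lasts 40 hr at 37 °C; luminescence follows CellTiter-Glo addition, and Hill fits give AC50.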

[8] = Cellular Toxicity (caspase-3) HepG2 (AID 654); conditions: HepG2 caspase-3 activation, luminescence, 0% = DMSO only, 100% = tamoxifen; series mostly up to 92.2 µM;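 further: cells exposed to compound for 16 hours before reading; 0% = DMSO alone and 100% = caspase signal from 100 µM tamoxifen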
Summary of the method: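 Concentration-response AC50 values reflect caspase-3/7 induction in HepG2 cells after 16 hours of compound exposure, quantified by luminescence from liberated aminoluciferin and referenced to 100 uM tamoxifen as full stimulation.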

[9] = Cellular Toxicity (caspase-3) SK-N-SH (AID 661); conditions: SK-N-SH caspase-3 activation, qHTS; series mostly up to 91.7 µM
Summary of the method: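 Apoptosis readout in SK-N-SH neuroblastoma: Caspase-Glo 3/7 luminescence following 16 hr treatment in complete culture medium. Normalization used DMSO and 10 uM staurosporine controls.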

[10] = Cellular Toxicity (caspase-3) N2a (AID 665); conditions: N2a cells, luminescence, normalized: DMSO 0%, 10 µM staurosporine 100%; series mostly up to 92.2 µM;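 further: compound exposure lasted 16 h at 37 °C before readout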
Summary of the method: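 Concentration-response qHTS: compound-induced caspase-3/7 luminescence in N2a cells (16 h, 37 °C), relative to DMSO and 10 uM staurosporine controls; AC50 obtained using the standard Hill equation.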

[11] = Cellular Toxicity (caspase-3) NIH 3T3 (AID 666); conditions: NIH 3T3 caspase-3 activation, apoptosis/toxicity; series mostly up to 92.2 µM;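 further: 0% = DMSO basal and 100% = 100 µM tamoxifen stimulation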
Summary of the method: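 Activity: caspase-3/7 induction, NIH 3T3 cells, 16 hr treatment at 37°C, luminescent Caspase-Glo detection; AC50 via Hill equation.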

[12] = Cellular Toxicity (caspase-3) Renal Proximal Tubule (AID 667); conditions: renal proximal tubule cells; series mostly up to 91.7 µM;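 further: cells exposed to compound for 16 hours at 37 °C before detection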
Summary of the method: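 Luminescent caspase 3/7 signal from peptide-aminoluciferin cleavage measures apoptosis in freshly isolated rat kidney proximal tubule cells after 16 h compound exposure. Concentration-response data are normalized to DMSO and 10 uM staurosporine, and AC50 values come from Hill equation fits.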

[13] = MultiTox-Fluor Cytotoxicity Assay - LYMP1-003 - Dead Cells (AID 961); conditions: LYMP1-003 lymphoblastoid cells, dead-cell protease fluorescence; series mostly up to 92.2 µM;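 further: 0% = DMSO and 100% = tetraoctylammonium bromide; nearly all actives have a fitted effect of over 70% in size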
Summary of the method: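 Human lymphoblastoid LYMP1-003 cells (2500/well) were treated with compounds for 16 hr at 37 C in complete medium. Dead-cell protease release was read by bis-AAF-R110 fluorescence (Ex/Em 485/520). AC50 came from Hill fits, normalized to DMSO and 15 uM tetraoctylammonium bromide.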

[14] = Cell Viability - LYMP2-007 (AID 979); conditions: LYMP2-007 lymphoblastoid cell viability; series mostly up to 92.2 µM;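 further: cells exposed to compound for 24 h before reading; 0% = DMSO only and the negative end = 92 µM tetraoctylammonium bromide; nearly all actives have a fitted effect of over 60% in size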
Summary of the method: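 Measured via luciferase-based ATP quantitation: lymphoblastoid cells, 24 hr compound exposure at 37 C, AC50 from Hill fits.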

[15] = Cell Viability - LYMP1-002 - Assay at 24 hr (AID 993); conditions: LYMP1-002 lymphoblastoid cells viability; series mostly up to 92.2 µM; further: on the % scale 0 is the no-effect control and ±100 the full control effect
Summary of the method: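 Viability was judged from intracellular ATP using a luciferase read-out, following a 24-hour compound incubation at 37 C of lymphoblastoid cells seeded at 2500 per well. Concentration-response data were fitted to the Hill equation for AC50.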

[16] = qHTS Assay for Identification of Small Molecule Inducers of Hypoxia Response (AID 2120; active means well fitted curve in the direction sought with a large enough effect in the signal ratio, with a control signal flat, not every such curve was filed as active; the % refers to the signal ratio; further: 0% is about no effect); conditions: hypoxia response reporter cells, beta-lactamase ratio readout; series mostly up to 104 µM
Summary of the method: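 HRE-bla ME-180, 2500 cells/well, 0.5% dialyzed FBS medium; cpd titration, 17 h 37 degrees C; CCF4 2.5 h RT; Ex 405, Em 460/530 ratio -> %Activity, AC50.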

[17] = molecular target: Peroxisome proliferator-activated receptor alpha (Homo sapiens) (UniProt Q07869); experiment: qHTS assay for small molecule agonists of the peroxisome proliferator-activated receptor alpha (PPARalpha) signaling pathway (AID 651778); conditions: PathHunter PPARalpha complementation, chemiluminescence, 6 h; active compounds read high; further: % of control where 0% means no effect
Summary of the method: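 Enzyme-fragment complementation assay in which ligand-bound PPARalpha translocates and forms an active enzyme that generates chemiluminescence. Cells were plated overnight, exposed to compound for 6 hr at 37 C, and then given detection reagent for 60 min at room temperature.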

[18] = qHTS assay for small molecule agonists of the antioxidant response element (ARE) signaling pathway measured by Nrf2-dependant transcriptional activity - cell viability counter screen (AID 720653; active means well fitted curve in the direction sought with a large enough effect in the repeat runs; an effect the other way counts as inactive or inconclusive; further: on the % scale 0 is the no-effect control and ±100 the full control effect); conditions: ARE-bla HepG2 viability, CellTiter-Glo ATP luminescence, 16 h; active compounds read low
Summary of the method: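 ARE-bla HepG2 cells treated with compounds for 16 h at 37C; this counter screen measures viability as intracellular ATP by CellTiter-Glo luminescence after 30 min at room temperature.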

[19] = qHTS assay for cell viability of HEK293 cells (AID 743288); conditions: ATP luminescence (CellTiter-Glo), 18 h, active compounds read low; further: on the % scale 0 is the no-effect control and ±100 the full control effect; nearly all actives have a fitted effect of over 50% in size
Summary of the method: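 ATP luminescence (CellTiter-Glo) reports metabolically competent cell number after parental HEK293 cells, 2,000/well, were treated with DMSO-dissolved compounds for 18 h at 37 C; reagent incubation 30 min, room temperature.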

[20] = qHTS assay for cell viability of the p53RE-bla HCT-116 cell line (AID 743292); conditions: p53RE-bla HCT-116 viability, ATP luminescence, 16 h; series mostly up to 95 µM; further: on the % scale 0 is the no-effect control and ±100 the full control effect; nearly all actives have a fitted effect of over 55% in size
Summary of the method: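 Readout: CellTiter-Glo luminescence after 30 min RT. Treatment: compounds in DMSO, 16 h, 37 C. Cells: CellSensor p53RE-bla HCT-116, 4,000/well, preincubated 5 h.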

Sequence of Peroxisome proliferator-activated receptor alpha (Homo sapiens) (Q07869 whole entry, looked up, the tested form may be a part): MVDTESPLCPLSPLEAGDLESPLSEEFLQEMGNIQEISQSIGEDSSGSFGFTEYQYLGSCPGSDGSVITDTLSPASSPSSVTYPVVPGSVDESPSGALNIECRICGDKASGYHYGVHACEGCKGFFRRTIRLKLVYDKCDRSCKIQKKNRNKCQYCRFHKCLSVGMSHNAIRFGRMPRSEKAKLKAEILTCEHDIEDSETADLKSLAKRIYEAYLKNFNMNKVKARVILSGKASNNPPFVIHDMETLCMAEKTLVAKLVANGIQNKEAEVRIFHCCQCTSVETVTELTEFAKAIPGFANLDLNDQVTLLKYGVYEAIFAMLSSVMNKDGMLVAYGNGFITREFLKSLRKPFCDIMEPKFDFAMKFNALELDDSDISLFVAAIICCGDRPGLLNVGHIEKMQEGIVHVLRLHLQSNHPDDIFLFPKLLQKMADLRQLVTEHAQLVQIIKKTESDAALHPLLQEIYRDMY

C=CCO
inactive: Potency [1] > 92 µM | Potency [2] > 92 µM | Potency [3] > 92 µM | Potency [4] > 92 µM | Potency [5] > 92 µM | Potency [6] > 92 µM | Potency [7] | outcome [8] | Potency [9] | outcome [10] | Potency [11] | outcome [12] | Potency [13] | Potency [14] | Potency [15] | Potency [16] | max response [17] -7.9% | max response [18] 1.93% | max response [19] 9.9% | Potency [20]

CCCCCOC(=O)c1ccccc1C(=O)OCCCCC
inactive: Potency [1] > 92 µM | Potency [2] > 92 µM | Potency [3] > 92 µM | Potency [4] > 92 µM | Potency [5] > 92 µM | Potency [6] > 92 µM | Potency [7] | outcome [8] | Potency [9] | outcome [10] | Potency [11] | outcome [12] | Potency [13] | Potency [14] | Potency [15] | Potency [16] | max response [17] -4.34% and -0.557% | max response [18] 0.29% and 4.72% | max response [19] 4.12% and -1.01% | Potency [20]

CCC/C=N/O
inactive: Potency [1] > 92 µM | Potency [2] > 92 µM | Potency [3] > 92 µM | Potency [4] > 92 µM | Potency [5] > 92 µM | Potency [6] > 92 µM | Potency [7] | outcome [8] | Potency [9] | outcome [10] | Potency [11] | outcome [12] | Potency [13] | Potency [14] | Potency [15] | Potency [16] | max response [17] -3.79% | max response [18] -12.8% | max response [19] 1.47% | Potency [20]

Oc1ccc(Cl)c(Cl)c1Cl
inactive: Potency [1] > 92 µM | Potency [2] > 92 µM | Potency [3] > 92 µM | Potency [4] > 92 µM | Potency [5] > 92 µM | Potency [6] > 92 µM | Potency [7] | outcome [8] | Potency [9] | outcome [10] | Potency [11] | outcome [12] | Potency [13] | Potency [14] | Potency [15] | Potency [16] | max response [17] 0.378% | max response [18] 13.8% | max response [19] -4.77% | Potency [20]

CCCCCCCCCCCCCl
inactive: Potency [1] > 92 µM | Potency [2] > 92 µM | Potency [3] > 92 µM | Potency [4] > 92 µM | Potency [5] > 92 µM | Potency [6] > 92 µM | Potency [7] | outcome [8] | Potency [9] | outcome [10] | Potency [11] | outcome [12] | Potency [13] | Potency [14] | Potency [15] | Potency [16] | max response [17] -2.89% | max response [18] -2.45% | max response [19] -0.903% | Potency [20]

c1ccoc1
inactive: Potency [1] > 92 µM | Potency [2] > 92 µM | Potency [3] > 92 µM | Potency [4] > 92 µM | Potency [5] > 92 µM | Potency [6] > 92 µM | Potency [7] | outcome [8] | Potency [9] | outcome [10] | Potency [11] | outcome [12] | Potency [13] | Potency [14] | Potency [15] | Potency [16] | max response [17] 0.928% | max response [18] 9.49% | max response [19] 0.0286% | Potency [20]

CCOC(=O)CC(SP(=O)(OC)OC)C(=O)OCC (stereo not given)
inactive: Potency [1] > 92 µM | Potency [2] > 92 µM | Potency [3] > 92 µM | Potency [4] > 92 µM | Potency [5] > 92 µM | Potency [6] > 92 µM | Potency [7] | outcome [8] | Potency [9] | outcome [10] | Potency [11] | outcome [12] | Potency [13] | Potency [14] | Potency [15] | Potency [16] | max response [17] -2.03% and -3.38% | max response [18] 0.403% and 18.9% | max response [19] -12.5% and -3.42% | Potency [20]

CN(C)C(=O)Cl
inactive: Potency [1] > 92 µM | Potency [2] > 92 µM | Potency [3] > 92 µM | Potency [4] > 92 µM | Potency [5] > 92 µM | Potency [6] > 92 µM | Potency [7] | outcome [8] | Potency [9] | outcome [10] | Potency [11] | outcome [12] | Potency [13] | Potency [14] | Potency [15] | Potency [16] | max response [17] -4.05% | max response [18] -21% | max response [19] 4.48% | Potency [20]

ClC(Cl)Br
inactive: Potency [1] > 92 µM | Potency [2] > 92 µM | Potency [3] > 92 µM | Potency [4] > 92 µM | Potency [5] > 92 µM | Potency [6] > 92 µM | Potency [7] | outcome [8] | Potency [9] | outcome [10] | Potency [11] | outcome [12] | Potency [13] | Potency [14] | Potency [15] | Potency [16] | max response [17] -1.39% | max response [18] 9.16% | max response [19] 7.42% | Potency [20]
